Compound activity (PubChem)
CHT allo act – CHT positive allosteric modulators, primary screen, cell-based, membrane potential dye, choline EC20; High affinity choline transporter 1 (Homo sapiens), Q9GZV3; CHT-expressing cells; stronger effect = higher value; LV-AA mutant CHT in HEK293 cells; B-score at 10 µM; actives 0.49% (n = 310,000); AID 488977, 2010;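 active = initial fluorescence not abnormally high and integrated response B-score, plate-corrected, over 3 SD above library mean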
Target sequence (Q9GZV3 whole entry, looked up): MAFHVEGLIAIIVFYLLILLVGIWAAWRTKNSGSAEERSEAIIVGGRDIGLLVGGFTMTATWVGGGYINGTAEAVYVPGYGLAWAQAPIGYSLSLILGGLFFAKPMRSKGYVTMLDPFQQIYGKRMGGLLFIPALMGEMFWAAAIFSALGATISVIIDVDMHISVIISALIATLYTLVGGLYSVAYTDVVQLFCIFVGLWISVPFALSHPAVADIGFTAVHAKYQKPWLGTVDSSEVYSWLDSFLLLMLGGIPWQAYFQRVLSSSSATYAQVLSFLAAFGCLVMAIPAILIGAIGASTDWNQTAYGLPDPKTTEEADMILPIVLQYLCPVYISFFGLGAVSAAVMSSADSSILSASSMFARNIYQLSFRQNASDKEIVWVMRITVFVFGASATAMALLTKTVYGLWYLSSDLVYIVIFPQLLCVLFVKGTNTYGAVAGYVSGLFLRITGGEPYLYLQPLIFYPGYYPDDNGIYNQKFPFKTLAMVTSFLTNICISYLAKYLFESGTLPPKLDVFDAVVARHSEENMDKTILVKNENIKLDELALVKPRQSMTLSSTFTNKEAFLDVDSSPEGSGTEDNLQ
CHT block – inhibitors of human choline transporter CHT. CHT-expressing cells, membrane potential dye, choline response; stronger effect = lower value. B-score at 10 µM. actives 0.86% (n = 310,000). AID 488975, 2010;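 active = B-score over 3 SD under the library average, and starting fluorescence ratio not unusually high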;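 also: choline stimulus applied at its EC90 after an EC20 pre-addition; B-score computed on integrated fluorescence ratio after choline addition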
EP2 antag – human EP2 receptor antagonists, primary screen, TR-FRET cAMP, C6 glioma cells; inhibition, % at 25 µM; C6 glioma cells expressing human EP2; cells stimulated with saturating PGE2; AID 1422, 2008; actives 0.52% (n = 260,000);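 active = percent inhibition above 40 after rounding to a whole number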;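 also: rat C6 glioma host cells with rolipram phosphodiesterase inhibitor present; the protocol text gives 20 µM as final concentration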
EP2 mod – EP2 receptor modulators, cAMP readout, primary screen, cell-based, HTRF cAMP, PGE2 stimulation; induction, % at 25 µM; Prostaglandin E2 receptor EP2 subtype (Homo sapiens), P43116; actives 0.83% (n = 260,000); AID 940, 2007; EP2-expressing cells, cAMP HTRF FRET, PGE2 co-stimulation;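 active = compounds whose cAMP rise, as percent of the full-agonist control response, exceeds 60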;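 also: rat C6 glioma line stably carrying human EP2 under a CMV promoter; the protocol text gives 20 µM as final concentration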
A number is an active result; i = inactive; nt = no result shown; ! = not active in a repeat. The list is not random: actives were taken first. Their share in the collection is about 2%.

SMILES | CHT allo act | CHT block | EP2 antag | EP2 mod
O=C(Cc1ccccc1F)N1CCC(c2ccc3c(c2)OCO3)CC1 | nt | nt | nt | i
N#Cc1c(=O)c2nc(NCCCO)ncc2n2c(=O)c3ccccc3[nH]c12 | i | i | i | i
CCCCN1/C(=C/c2ccc3ccccc3[n+]2CC)Sc2ccccc21 | nt | nt | i | i
COc1ccc(-c2cc(N)n(S(=O)(=O)c3c(F)c(F)c(F)c(F)c3F)n2)cc1OC | i | -7.7 | i | i
Cn1c(=O)c2[nH]c(CS(=O)(=O)Cc3nc4c([nH]3)c(=O)n(C)c(=O)n4C)nc2n(C)c1=O | nt | nt | 50.4 | i
CN(C)CCCn1c2c3ccccc3ccc2c2oc(=O)c3ccccc3c21 | nt | nt | 74.2 | i
CC(C)=CCc1c(O)c(CC=C(C)C)c2c(c1O)-c1cc(O)c(O)cc1CC2 | i | i | 54.2 | nt
COc1ccc(NC(=S)N(Cc2cc3c(C)ccc(C)c3[nH]c2=O)C2CCCC2)cc1 | nt | nt | i | i
Cc1cc(C)c2nc(SCC(=O)Nc3nc(C)c(C)s3)cc(C)c2c1 | nt | nt | i | 61.2
CC(=O)NCCc1nc2ccccc2n1CCOc1cccc(C)c1 | i | i | i | i
O=C(O)c1ccccc1-c1ccccc1C(=O)Nc1ccc2c(c1)Cc1cc(F)ccc1-2 | nt | nt | 43 | i
Fc1ccc(-c2csc3ncnc(N4CCc5ccccc5C4)c23)cc1 | i | i | i | 63.7
C=C1CCC(=O)C(C)CCC2C1CC2(C)C (stereo unspecified) | nt | nt | i | i
COc1ccccc1C1CN(c2ccccc2)N=C1c1cccs1 (stereo unspecified) | i | i | i | 68
CCOC(=O)C1=NN(c2ccccc2)C2(S1)SC(C(C)=O)=C(C)N2c1ccccc1 (stereo unspecified) | i | i | i | 63.3
COc1cccc(OCCSc2nnc(-c3ccccc3)n2N)c1 | nt | nt | i | i
C=CCCCOc1ccc(C(=O)O)cc1 | i | i | i | i
CCCSc1nc(N2CCOCC2)c2c(c1C#N)CC(C)(C)SC2 | i | i | i | 65
Cn1c(=O)[nH]c(=O)c2c1nc(N1CCCCCC1)n2CCCSc1ncccn1 | nt | nt | i | i
Cc1nc2c(c(=O)[nH]1)CCN(Cc1ccc(N3CCCC3)cc1)C2 | nt | nt | i | i
O=C(NC1CCCC1)C(=O)N(Cc1cccnc1)C(C(=O)NC1CCCC1)c1ccco1 (stereo unspecified) | i | i | i | i
c1ccc(CN2COc3c(ccc4c5c(ccc34)CN(Cc3ccccc3)CO5)C2)cc1 | nt | nt | 41.6 | i
COc1cc(N=Nc2cccc(S(N)(=O)=O)c2)c2ccccc2c1N | i | i | 79.3! | i
Cc1cc(C)nc(NC(=O)c2cc([N+](=O)[O-])cc([N+](=O)[O-])c2)n1 | 7.22 | i | i | i
Cc1ccc(Cn2nnc3c(=O)[nH]c(C4CCCN(C(=O)CCC5CCCC5)C4)nc32)cc1 (stereo unspecified) | nt | nt | i | i
SMILES | CHT allo act | CHT block | EP2 antag | EP2 mod
Cc1ccc2cc(C#N)c(N3CCN(S(C)(=O)=O)CC3)nc2c1C | nt | nt | i | i
CCOc1ccc2[nH]c(=O)c(C(c3nnnn3C3CCCC3)N3CCCc4ccccc43)cc2c1 (stereo unspecified) | nt | nt | i | 73.7
O=C(/C=C/c1ccco1)Nc1ccccc1N1CCCCC1 | i | i | i | 62.3
Cc1ccccc1S(=O)(=O)Nc1nc2ccccc2nc1N1CCc2ccccc2C1 | i | i | i | 60.6
N#Cc1c(NC(=O)C(F)(F)F)sc2c3c(=O)c4ccccc4c(=O)c=3oc3ccccc3c12 | nt | nt | 42.0 | i
CCCNC(=S)N1CCC(C(=O)c2ccc(Cl)cc2)CC1 | i | i | nt | nt
COc1ccc(-c2cnc(SCC(=O)Nc3ccc4c(c3)OCO4)n2Cc2ccco2)cc1 | nt | nt | nt | i
CN(C)CC(C)(C)CN1c2ccccc2Sc2ccccc21 | nt | nt | i | i
COc1ccc(C)cc1N(C(=O)c1ccccc1)c1nc2ccccc2s1 | i | i | i | i
Cc1cc2cc3c(cc2nc1SCC(=O)Nc1cccc(F)c1)OCO3 | nt | nt | i | 66
CCOC(=O)c1sc(NC(=O)CCCCCN2C(=O)c3cccc4cccc(c34)C2=O)nc1C | nt | nt | i | i
CCC(=O)N1c2ccc(-c3csc(NC(=O)c4ccccc4Cl)n3)cc2CC1C (stereo unspecified) | nt | nt | 94.1 | i
